Source: the supplement of paper PMC10849652
Of roughly 7,900 targets only a part is listed; those with a hit were picked by preference. About 0.6% of all pairs of compound and target were hits.

Assays:
Assay in all cases: log2 fold change, soluble protein after heating vs DMSO (PISA); higher = thermal stabilisation; K562 cells, 10 uM, 30 min; active = over 0.2 and 3.5 SD of the protein, either way, in both replicates (recomputed)
erlotinib = compound: C#Cc1cccc(Nc2ncnc3cc(OCCOC)c(OCCOC)cc23)c1 [erlotinib]
Procedure, shortened: (§1)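 K562 cells at 2×10^6 cells/mL were exposed to 10 μM compound for 30 min, then aliquots were heated for 3 min across 48°C-58°C, pooled, and extracted in PBS containing 0.5% NP-40 at 4°C. The supernatant after 21,000xg for 90 min was taken as soluble protein and measured by TMTpro 16plex LC-MS/MS with channel sums equalised. Thermal stability is reported relative to control samples, with values from duplicates. Fold changes are given on a log2 scale.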

[1] = compound: C1=CC(=C(C=C1Cl)C2=NC3=NC=CN=C3C(=N2)NC4=CC=NC=C4)F
Procedure, shortened: as §1

[2] = compound: C1=CC(=CC=C1C2=NC3=C(N2)C=C(C=C3)C(=O)N)OC4=CC=C(C=C4)Cl
Procedure, shortened: as §1

[3] = compound: C1CCN(C1)C(=O)NC2=CC=CC(=C2)NC3=NC=C(C(=N3)NCCC4=CN=CN4)Br
Procedure, shortened: as §1

[4] = compound: C1CN(CCC1(CC2=CC=C(C=C2)Cl)N)C3=NC=NC4=C3C=CN4
Procedure, shortened: as §1

[5] = compound: CC(C)(O)CC(=O)NCCn1ccc2ncnc(Nc3ccc(Oc4cccc(C(F)(F)F)c4)c(Cl)c3)c21
Procedure, shortened: as §1

[6] = compound: CC(C)C1=C2N=C(C=C(N2N=C1)NCC3=CC=CC=C3)NCCCCCCN
Procedure, shortened: as §1

[7] = compound: CC1=C(C2=C(C=C1)C(=O)C3=CC=CC=C3N2CCCN)C
Procedure, shortened: as §1

[8] = compound: C1=CC2=NC=CN=C2C=C1/C=C/3\C(=O)NC(=O)S3
Procedure, shortened: as §1

ibrutinib = compound: C=CC(=O)N1CCC[C@@H](n2nc(-c3ccc(Oc4ccccc4)cc3)c3c(N)ncnc32)C1 [ibrutinib]
Procedure, shortened: as §1

[9] = compound: C/C(=N\NC(=O)C1=CC(=CC=C1)S(=O)(=O)N2CCOCC2)/C3=C(C=CC(=C3)Cl)O
Procedure, shortened: as §1

[10] = compound: C1=CC2=C(C=CC(=C2)/C=C\3/C(=O)NC(=NCC4=CC=CS4)S3)N=C1
Procedure, shortened: as §1

[11] = compound: C1=CC=C(C=C1)C2=NC(=C(N2)C3=CC=NC=C3)C4=CC(=C(C=C4)Cl)O
Procedure, shortened: as §1

[12] = compound: C1=CC=C2C(=C1)C3=NNC4=CC=CC(=C43)C2=O
Procedure, shortened: as §1

IRAK-1-4 Inhibitor I = compound: C1COCCN1CCN2C3=CC=CC=C3N=C2NC(=O)C4=CC(=CC=C4)[N+](=O)[O-] [IRAK-1-4 Inhibitor I]
Procedure, shortened: as §1

[13] = compound: CC(=O)c1cnc2ccc(-c3cc(Cl)c(O)c(Cl)c3)nc2c1N[C@H]1CC[C@H](CN(C)C)CC1
Procedure, shortened: as §1

ralimetinib = compound: CC(C)(C)Cn1c(N)nc2ccc(-c3[nH]c(C(C)(C)C)nc3-c3ccc(F)cc3)nc21 [ralimetinib]
Procedure, shortened: as §1

[14] = compound: CC(C)C[C@@H](C=O)NC(=O)[C@H](CC(C)C)NC(=O)[C@H](CC(C)C)NC(=O)OCc1ccccc1
Procedure, shortened: as §1

pinometostat = compound: CC(C)N(C[C@H]1O[C@@H](n2cnc3c(N)ncnc32)[C@H](O)[C@@H]1O)[C@H]1C[C@@H](CCc2nc3cc(C(C)(C)C)ccc3[nH]2)C1 [pinometostat]
Procedure, shortened: as §1

[15] = compound: CC1=C(C(CC(=O)N1)C2=CC=C(C=C2)C(F)(F)F)C(=O)NC3=C(C=C4C(=C3)C=NN4)F
Procedure, shortened: as §1

Measured: log2 fold change

ERF (UniProt P50548)
Sequence of UniProt P50548 (P50548 whole entry, looked up): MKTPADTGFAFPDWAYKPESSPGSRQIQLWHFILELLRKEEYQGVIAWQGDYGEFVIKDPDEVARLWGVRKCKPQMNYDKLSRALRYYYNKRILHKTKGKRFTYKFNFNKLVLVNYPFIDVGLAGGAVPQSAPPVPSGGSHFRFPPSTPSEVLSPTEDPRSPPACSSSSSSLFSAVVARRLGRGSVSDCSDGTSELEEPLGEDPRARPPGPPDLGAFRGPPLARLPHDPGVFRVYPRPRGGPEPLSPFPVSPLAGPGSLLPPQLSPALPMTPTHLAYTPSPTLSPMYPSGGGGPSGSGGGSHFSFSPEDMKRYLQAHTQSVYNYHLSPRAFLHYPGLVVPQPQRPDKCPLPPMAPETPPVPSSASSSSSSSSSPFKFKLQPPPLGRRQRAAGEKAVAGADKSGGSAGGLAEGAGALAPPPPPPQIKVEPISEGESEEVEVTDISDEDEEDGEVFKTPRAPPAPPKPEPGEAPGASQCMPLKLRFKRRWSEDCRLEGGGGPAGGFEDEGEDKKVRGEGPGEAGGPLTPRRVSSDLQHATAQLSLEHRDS
inactive: erlotinib -0.448 | [1] 0.127 | [2] -0.036 | [3] 0.058 | [4] 0.13 | [5] 0.093 | [6] 0.186 | [7] 0.094

EPHX2 (UniProt E5RI53)
inactive: [1] 0.037 | [8] -0.082 | ibrutinib 0.085 | [5] 0.071

DHRS13 (UniProt Q6UX07)
Sequence of UniProt Q6UX07 (Q6UX07 whole entry, looked up): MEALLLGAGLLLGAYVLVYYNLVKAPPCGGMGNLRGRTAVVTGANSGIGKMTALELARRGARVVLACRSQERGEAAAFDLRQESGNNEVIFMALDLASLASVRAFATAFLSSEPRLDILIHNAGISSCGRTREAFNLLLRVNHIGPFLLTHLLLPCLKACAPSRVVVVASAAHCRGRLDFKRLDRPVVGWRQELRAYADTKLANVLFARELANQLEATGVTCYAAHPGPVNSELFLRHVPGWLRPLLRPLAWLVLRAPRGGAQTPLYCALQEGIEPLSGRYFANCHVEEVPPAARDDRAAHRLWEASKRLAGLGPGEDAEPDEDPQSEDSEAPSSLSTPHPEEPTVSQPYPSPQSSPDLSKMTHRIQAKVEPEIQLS
inactive: erlotinib 0.014 | [9] 0.043 | [2] -0.006 | [10] 0.037 | [11] 0.073 | [12] 0.047 | [3] -0.009 | [4] 0.065 | IRAK-1-4 Inhibitor I -0.275 | [13] -0.051 | ralimetinib 0.035 | [6] -0.007 | [14] 0.144 | pinometostat 0.224 | [15] -0.168 | [7] -0.085

FAM160A2 isoform 2 (UniProt Q8N612)
inactive: [1] 0.2 | [8] -0.012 | [11] -0.134 | [3] -0.071 | [4] 0.027 | IRAK-1-4 Inhibitor I 0.029 | ibrutinib -0.003 | ralimetinib -0.029 | [5] -0.326 | [14] 0.013 | pinometostat 0.004 | [15] -0.146 | [7] 0.102

DDB1 isoform 2 (UniProt Q16531)
Sequence of UniProt Q16531 (Q16531 whole entry, looked up): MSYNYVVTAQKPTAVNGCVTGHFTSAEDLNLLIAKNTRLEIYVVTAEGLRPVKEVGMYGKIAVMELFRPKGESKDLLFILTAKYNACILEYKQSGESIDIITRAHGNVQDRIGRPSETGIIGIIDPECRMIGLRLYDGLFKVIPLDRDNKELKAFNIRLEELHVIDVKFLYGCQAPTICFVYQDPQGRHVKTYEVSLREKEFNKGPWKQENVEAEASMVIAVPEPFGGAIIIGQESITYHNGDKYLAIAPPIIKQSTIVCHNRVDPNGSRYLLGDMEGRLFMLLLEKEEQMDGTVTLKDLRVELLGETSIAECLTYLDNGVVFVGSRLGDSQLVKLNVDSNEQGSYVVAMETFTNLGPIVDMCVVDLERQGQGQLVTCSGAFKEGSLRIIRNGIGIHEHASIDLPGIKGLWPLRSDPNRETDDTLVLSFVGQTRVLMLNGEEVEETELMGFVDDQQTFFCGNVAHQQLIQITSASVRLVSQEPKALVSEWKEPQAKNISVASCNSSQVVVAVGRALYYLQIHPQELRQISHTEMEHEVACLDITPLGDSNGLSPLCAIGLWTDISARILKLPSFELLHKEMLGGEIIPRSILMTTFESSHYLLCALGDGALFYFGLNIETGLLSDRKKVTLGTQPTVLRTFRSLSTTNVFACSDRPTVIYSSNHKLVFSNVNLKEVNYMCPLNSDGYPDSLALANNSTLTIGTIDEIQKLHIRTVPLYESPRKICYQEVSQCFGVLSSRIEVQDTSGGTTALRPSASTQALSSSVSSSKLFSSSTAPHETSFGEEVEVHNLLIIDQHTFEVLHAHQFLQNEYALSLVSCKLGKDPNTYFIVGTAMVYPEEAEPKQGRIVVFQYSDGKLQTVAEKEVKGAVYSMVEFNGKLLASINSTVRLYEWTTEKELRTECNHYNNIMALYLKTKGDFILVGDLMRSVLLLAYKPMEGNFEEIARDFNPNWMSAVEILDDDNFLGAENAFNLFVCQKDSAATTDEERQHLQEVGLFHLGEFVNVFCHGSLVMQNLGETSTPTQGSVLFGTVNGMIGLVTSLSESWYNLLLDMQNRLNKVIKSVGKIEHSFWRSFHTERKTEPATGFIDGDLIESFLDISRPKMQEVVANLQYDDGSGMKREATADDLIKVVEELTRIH
inactive: [1] 0.017 | [8] 0.205 | ibrutinib -0.034 | [5] 0.078

CWF19L2 (UniProt Q2TBE0)
Sequence of UniProt Q2TBE0 (Q2TBE0 whole entry, looked up): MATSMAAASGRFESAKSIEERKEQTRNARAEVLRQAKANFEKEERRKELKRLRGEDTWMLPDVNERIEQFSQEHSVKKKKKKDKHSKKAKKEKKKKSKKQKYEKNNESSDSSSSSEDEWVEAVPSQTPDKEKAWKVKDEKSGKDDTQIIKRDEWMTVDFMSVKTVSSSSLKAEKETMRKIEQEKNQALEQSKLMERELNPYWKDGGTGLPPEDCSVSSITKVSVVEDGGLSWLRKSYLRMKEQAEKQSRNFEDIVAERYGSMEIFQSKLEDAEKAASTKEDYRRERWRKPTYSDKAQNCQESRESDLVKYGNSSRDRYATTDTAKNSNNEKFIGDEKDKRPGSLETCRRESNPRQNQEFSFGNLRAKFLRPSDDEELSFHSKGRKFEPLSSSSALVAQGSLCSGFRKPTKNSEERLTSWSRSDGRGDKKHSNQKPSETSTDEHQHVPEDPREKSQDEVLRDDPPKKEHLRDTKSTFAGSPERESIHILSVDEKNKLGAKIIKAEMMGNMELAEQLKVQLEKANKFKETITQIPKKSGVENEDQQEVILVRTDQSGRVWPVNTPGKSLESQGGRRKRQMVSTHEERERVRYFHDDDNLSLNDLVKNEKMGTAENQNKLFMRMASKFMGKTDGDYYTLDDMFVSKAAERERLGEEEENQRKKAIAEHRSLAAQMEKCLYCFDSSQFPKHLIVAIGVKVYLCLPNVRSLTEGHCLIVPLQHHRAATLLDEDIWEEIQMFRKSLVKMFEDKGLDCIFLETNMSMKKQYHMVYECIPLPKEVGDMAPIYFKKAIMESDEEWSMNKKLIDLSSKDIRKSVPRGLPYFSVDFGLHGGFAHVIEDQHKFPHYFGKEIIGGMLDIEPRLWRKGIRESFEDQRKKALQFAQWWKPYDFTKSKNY
inactive: erlotinib 0.004 | [9] 0.056 | [2] 0.038 | [10] 0.03 | [11] -0.132 | [12] -0.014 | [3] 0.017 | [4] -0.04 | IRAK-1-4 Inhibitor I 0.029 | [13] -0.075 | ralimetinib 0.014 | [6] 0.184 | [14] 0.02 | pinometostat 0.098 | [7] 0.106

ELMO1 (UniProt Q92556)
active: [14] 0.761
inactive: erlotinib 0.111 | [1] -0.079 | [2] -0.001 | [8] 0.037 | [11] -0.308 | IRAK-1-4 Inhibitor I -0.022 | ibrutinib -0.176 | ralimetinib 0.069 | [5] -0.091 | [6] -0.094 | pinometostat -0.161 | [15] 0.037

EEF1D isoform 3 (UniProt P29692)
inactive: erlotinib -0.009 | [2] 0.009 | [3] -0.16 | [4] -0.087 | [6] -0.27 | [7] 0.605

CTNNBL1 (UniProt Q8WYA6)
inactive: [8] -0.032 | ibrutinib 0.046

DOP1A (UniProt Q5JWR5)
inactive: erlotinib 0.177 | [1] 0.009 | [2] -0.152 | [8] 0.035 | ibrutinib -0.093 | [5] -0.054 | [6] 0.092

DNAJB1 (UniProt M0R128)
inactive: [8] -0.105 | [3] 0.142 | [4] 0.133 | ibrutinib -0.077 | [7] 0.111

EEF2K (UniProt O00418)
Sequence of UniProt O00418 (O00418 whole entry, looked up): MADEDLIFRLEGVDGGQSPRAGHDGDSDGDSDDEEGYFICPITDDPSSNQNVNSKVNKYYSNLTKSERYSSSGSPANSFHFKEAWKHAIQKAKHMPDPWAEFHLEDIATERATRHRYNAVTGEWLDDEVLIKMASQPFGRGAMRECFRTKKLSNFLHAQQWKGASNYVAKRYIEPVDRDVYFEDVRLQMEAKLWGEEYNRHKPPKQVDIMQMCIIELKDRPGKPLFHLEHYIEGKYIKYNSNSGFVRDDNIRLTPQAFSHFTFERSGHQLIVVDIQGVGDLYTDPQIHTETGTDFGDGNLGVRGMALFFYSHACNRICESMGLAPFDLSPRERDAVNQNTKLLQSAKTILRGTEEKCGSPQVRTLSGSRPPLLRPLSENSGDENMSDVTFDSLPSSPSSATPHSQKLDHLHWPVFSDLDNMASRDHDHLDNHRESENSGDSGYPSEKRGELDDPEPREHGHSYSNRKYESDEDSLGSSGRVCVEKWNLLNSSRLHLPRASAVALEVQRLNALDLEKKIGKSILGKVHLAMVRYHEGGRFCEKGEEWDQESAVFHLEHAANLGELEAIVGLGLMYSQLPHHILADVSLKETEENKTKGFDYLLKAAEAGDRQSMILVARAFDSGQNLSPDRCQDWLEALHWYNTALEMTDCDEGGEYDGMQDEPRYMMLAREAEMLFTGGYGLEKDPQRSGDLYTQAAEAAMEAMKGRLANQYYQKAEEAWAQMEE
inactive: erlotinib -0.064 | [1] -0.137 | [2] -0.024 | [11] 0.027 | ralimetinib 0.126 | [5] -0.047 | [6] -0.245 | [14] 0.169

FAM193B (UniProt Q96PV7)
Sequence of UniProt Q96PV7 (Q96PV7 whole entry, looked up): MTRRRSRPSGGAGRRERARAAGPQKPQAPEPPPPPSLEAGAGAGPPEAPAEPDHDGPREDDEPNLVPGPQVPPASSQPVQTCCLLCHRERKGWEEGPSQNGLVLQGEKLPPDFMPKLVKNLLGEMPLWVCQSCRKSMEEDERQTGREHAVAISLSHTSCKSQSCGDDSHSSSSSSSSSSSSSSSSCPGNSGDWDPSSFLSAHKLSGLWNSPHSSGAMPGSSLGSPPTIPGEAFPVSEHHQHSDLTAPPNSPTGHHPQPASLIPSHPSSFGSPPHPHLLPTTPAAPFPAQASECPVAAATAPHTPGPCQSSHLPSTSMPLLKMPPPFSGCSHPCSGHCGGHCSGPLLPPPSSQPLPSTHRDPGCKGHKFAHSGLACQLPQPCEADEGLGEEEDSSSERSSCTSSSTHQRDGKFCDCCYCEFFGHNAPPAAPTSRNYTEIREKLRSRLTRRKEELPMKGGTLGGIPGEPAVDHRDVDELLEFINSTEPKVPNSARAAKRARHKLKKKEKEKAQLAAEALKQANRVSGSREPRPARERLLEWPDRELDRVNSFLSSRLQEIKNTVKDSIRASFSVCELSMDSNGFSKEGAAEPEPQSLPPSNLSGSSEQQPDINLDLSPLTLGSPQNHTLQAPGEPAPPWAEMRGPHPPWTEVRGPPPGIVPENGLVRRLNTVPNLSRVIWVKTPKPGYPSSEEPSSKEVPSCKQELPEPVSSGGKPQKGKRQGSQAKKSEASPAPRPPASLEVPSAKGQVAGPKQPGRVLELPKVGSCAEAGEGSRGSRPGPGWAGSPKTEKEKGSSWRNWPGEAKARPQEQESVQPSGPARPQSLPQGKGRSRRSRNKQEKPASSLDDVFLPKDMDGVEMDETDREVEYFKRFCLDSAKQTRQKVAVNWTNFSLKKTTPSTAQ
inactive: [9] -0.127 | [1] -0.311 | [10] -0.085 | [8] 0.068 | [12] -0.101 | [3] -0.133 | [4] -0.483 | IRAK-1-4 Inhibitor I -0.049 | ibrutinib -0.266 | [13] -0.03 | [5] -0.05 | pinometostat 0.112 | [7] -0.181

DNAH5 (UniProt Q8TE73)
inactive: erlotinib 0.014 | [1] 0.036 | [2] 0.001 | [8] -0.005 | [11] -0.067 | [3] 0.084 | [4] 0.095 | IRAK-1-4 Inhibitor I 0.074 | ibrutinib 0.039 | ralimetinib 0.004 | [5] 0.031 | [6] -0.09 | [14] 0.009 | pinometostat 0.055 | [15] -0.023 | [7] 0.106

EHBP1 (UniProt Q8NDI1)
inactive: [9] -0.012 | [10] 0.086 | [12] 0.095 | [3] -0.132 | [4] 0.033 | [13] 0.018 | [7] -0.003

CTSS (UniProt P25774)
Sequence of UniProt P25774 (P25774 whole entry, looked up): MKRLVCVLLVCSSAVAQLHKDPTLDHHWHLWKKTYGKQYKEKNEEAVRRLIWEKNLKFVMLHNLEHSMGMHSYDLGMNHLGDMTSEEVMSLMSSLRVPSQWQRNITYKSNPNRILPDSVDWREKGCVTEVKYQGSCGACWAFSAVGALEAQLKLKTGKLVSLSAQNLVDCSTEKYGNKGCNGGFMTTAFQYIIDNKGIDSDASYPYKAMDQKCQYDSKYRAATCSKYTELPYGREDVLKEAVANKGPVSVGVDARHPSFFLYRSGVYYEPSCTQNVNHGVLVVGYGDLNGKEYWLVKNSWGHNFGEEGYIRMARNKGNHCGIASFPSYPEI
inactive: [11] -0.215 | [3] 0.144 | [4] 0.545 | IRAK-1-4 Inhibitor I -0.023 | ralimetinib -0.026 | [14] 0.12 | pinometostat -0.001 | [7] 0.316
